Source: PubChem BioAssay (NCI)
Compounds without any hit were thinned out: in the full panel of roughly 79,000, 15% have a hit. Unmarked numbers belong to inactive results. The source made the active and inactive calls. Cut-off read from the data, not from the text of the source: active = growth inhibition above about 70%; inactive = the rest.

Key:
[1] = NCI Yeast Anticancer Drug Screen. Data for the rad52 strain (AID 147);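 note: 0% = growth of vehicle-treated control cultures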; settings: S. cerevisiae rad52 mutant growth inhibition, active compounds read high
Outline: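 Read-out: growth inhibition versus vehicle-treated controls. Cells were a DNA repair-deficient yeast strain treated with compounds.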

[2] = NCI Yeast Anticancer Drug Screen. Data for the wt1 strain (AID 149);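 note: 0% = growth of vehicle-treated wt1 cultures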; settings: S. cerevisiae wt1 strain (SPY 50644) growth inhibition, active compounds read high
Outline: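 Measured: growth of wt1 yeast under compound versus vehicle treatment, reported as inhibition.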

[3] = NCI Yeast Anticancer Drug Screen. Data for the rad50EPP+ strain (AID 151);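 note: 0% = growth of vehicle-treated control cultures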; settings: S. cerevisiae rad50 mutant strain, active compounds read high
Outline: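 Growth inhibition read against vehicle controls in rad50EPP+ yeast, a strain altered in DNA damage repair, after compound exposure.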

[4] = NCI Yeast Anticancer Drug Screen. Data for the mgt1 strain (AID 153); settings: S. cerevisiae mgt1 mutant growth inhibition, active compounds read high
Outline: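 mgt1 yeast grown with test compound; read-out is growth inhibition versus vehicle-treated cultures.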

[5] = NCI Yeast Anticancer Drug Screen. Data for the rad50 strain (AID 155);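 note: 0% = growth of vehicle-only cultures of the same strain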; settings: S. cerevisiae rad50 strain growth inhibition, active compounds read high
Outline: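 Growth of the mutant yeast was measured after compound exposure and referenced to vehicle-treated cultures.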

[6] = NCI Yeast Anticancer Drug Screen. Data for the mec2-1 strain (AID 157); settings: S. cerevisiae mec2-1 strain, active compounds read high
Outline: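 Yeast mec2-1 mutant treated with compound. Readout: growth inhibition vs vehicle controls.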

[7] = NCI Yeast Anticancer Drug Screen. Data for the rad14 strain (AID 159);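 note: 0% = growth of vehicle-treated control cultures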; settings: S. cerevisiae rad14 strain growth inhibition, active compounds read high
Outline: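 Here, inhibition of yeast growth was measured after compound exposure, using a strain with a genetic defect in DNA damage repair and vehicle-treated cultures as the reference.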

[8] = NCI Yeast Anticancer Drug Screen. Data for the sgs1 mgt1 strain (AID 161);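 note: 0% = growth of cultures given vehicle only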; settings: S. cerevisiae sgs1 mgt1 strain, active compounds read high
Outline: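 Genetically altered yeast, compound exposure, growth inhibition relative to vehicle.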

[9] = NCI Yeast Anticancer Drug Screen. Data for the CLN2oe strain (AID 163);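 note: 0% = growth of vehicle-only control cultures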; settings: S. cerevisiae CLN2oe strain, active compounds read high
Outline: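 Read-out: yeast growth inhibition, expressed relative to vehicle-only controls. The strain bears an engineered cell-cycle alteration.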

[10] = NCI Yeast Anticancer Drug Screen. Data for the cln2 rad14 strain (AID 165);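 note: 0% = growth equal to vehicle treated cultures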; settings: S. cerevisiae cln2 rad14 strain, active compounds read high
Outline: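 cln2 rad14 yeast strain; compound exposure; growth inhibition read vs vehicle controls.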

[11] = NCI Yeast Anticancer Drug Screen. Data for the bub3 strain (AID 167); settings: S. cerevisiae bub3 mutant strain, active compounds read high
Outline: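 Whole-cell yeast assay. The mutant strain was incubated with compounds, and growth inhibition was determined by comparison with vehicle-treated cells.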

[12] = NCI Yeast Anticancer Drug Screen. Data for the mlh1 strain (AID 171);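 note: 0% = growth of vehicle-treated control cultures of the same strain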; settings: S. cerevisiae mlh1 strain growth inhibition, active compounds read high
Outline: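 Read-out: growth inhibition versus vehicle controls. Strain: engineered yeast with a defined DNA repair or cell cycle defect, compound-treated.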

[13] = NCI Yeast Anticancer Drug Screen. Data for the sgs1 strain (AID 173);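 note: 0% = growth of vehicle-only control cultures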; settings: S. cerevisiae sgs1 mutant, active compounds read high
Outline: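 Read-out: yeast growth inhibition relative to vehicle controls, following compound exposure of a strain with a defined DNA repair/cell cycle alteration.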

[14] = NCI Yeast Anticancer Drug Screen. Data for the mlh1 rad18 strain (AID 175); settings: S. cerevisiae mlh1 rad18 strain growth inhibition, active compounds read high
Outline: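 Yeast w/ defined DNA-repair lesions; compound exposure; growth vs vehicle controls → % inhibition.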

[15] = NCI Yeast Anticancer Drug Screen. Data for the rad18 strain (AID 177); settings: S. cerevisiae rad18 mutant growth inhibition, active compounds read high
Outline: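 Readout: growth inhibition vs vehicle controls. Cells: genetically altered yeast strain, DNA repair defect.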

[16] = at 5.0 µM (retest, dose inferred, filed as 0.5)
[17] = at 50.0 µM (retest, dose inferred, filed as 5.0)

## CC[C@@]1(O)C[C@H](OC2CC(N(C)C)C(O)C(C)O2)c2c(O)c3c(c(O)c2[C@H]1OC1CC(N(C)C)C(O)C(C)O1)C(=O)c1cccc(O)c1C3=O (stereo partly drawn)
[1]; at 1.2 µM
  growth inhibition: 36%
[1]; at 3.7 µM
  growth inhibition: 38%
[1]; at 11.0 µM
  growth inhibition: 35%
[1]; at 33.0 µM
  growth inhibition: 46%
[1]; at 100.0 µM
  growth inhibition: 92% (active)
[2]; at 1.2 µM
  growth inhibition: -8%
[2]; at 3.7 µM
  growth inhibition: 4%
[2]; at 11.0 µM
  growth inhibition: 7%
[2]; at 33.0 µM
  growth inhibition: 12%
[2]; at 100.0 µM
  growth inhibition: 42%
[3]; at 1.2 µM
  growth inhibition: 20%
[3]; at 3.7 µM
  growth inhibition: 26%
[3]; at 11.0 µM
  growth inhibition: 25%
[3]; at 33.0 µM
  growth inhibition: 21%
[3]; at 100.0 µM
  growth inhibition: 34%
[4]; at 1.2 µM
  growth inhibition: 16%
[4]; at 3.7 µM
  growth inhibition: 20%
[4]; at 11.0 µM
  growth inhibition: 13%
[4]; at 33.0 µM
  growth inhibition: 18%
[4]; at 100.0 µM
  growth inhibition: 87% (active)
[5]; at 1.2 µM
  growth inhibition: 15%
[5]; at 3.7 µM
  growth inhibition: 14%
[5]; [16]
  growth inhibition: 16%
[5]; at 11.0 µM
  growth inhibition: 11%
[5]; at 33.0 µM
  growth inhibition: 27%
[5]; [17]
  growth inhibition: 65%
[5]; at 50.0 µM
  growth inhibition: 83.1% (active)
[5]; at 100.0 µM
  growth inhibition: 90% (active)
[6]; at 1.2 µM
  growth inhibition: 10%
[6]; at 3.7 µM
  growth inhibition: -1%
[6]; [16]
  growth inhibition: 10%
[6]; at 11.0 µM
  growth inhibition: 3%
[6]; at 33.0 µM
  growth inhibition: -4%
[6]; [17]
  growth inhibition: 23%
[6]; at 50.0 µM
  growth inhibition: 85% (active)
[6]; at 100.0 µM
  growth inhibition: 62%
[7]; at 1.2 µM
  growth inhibition: 15%
[7]; at 3.7 µM
  growth inhibition: 15%
[7]; at 11.0 µM
  growth inhibition: 17%
[7]; at 33.0 µM
  growth inhibition: 16%
[7]; at 100.0 µM
  growth inhibition: 83% (active)
[8]; [16]
  growth inhibition: 5%
[8]; [17]
  growth inhibition: 89% (active)
[8]; at 50.0 µM
  growth inhibition: 88.2% (active)
[9]; at 1.2 µM
  growth inhibition: 3%
[9]; at 3.7 µM
  growth inhibition: 6%
[9]; at 11.0 µM
  growth inhibition: 1%
[9]; at 33.0 µM
  growth inhibition: 10%
[9]; at 100.0 µM
  growth inhibition: 75% (active)
[10]; [16]
  growth inhibition: 8%
[10]; [17]
  growth inhibition: 71% (active)
[10]; at 50.0 µM
  growth inhibition: 75.8% (active)
[11]; at 1.2 µM
  growth inhibition: 8%
[11]; at 3.7 µM
  growth inhibition: 12%
[11]; [16]
  growth inhibition: -9%
[11]; at 11.0 µM
  growth inhibition: 6%
[11]; at 33.0 µM
  growth inhibition: 10%
[11]; [17]
  growth inhibition: 77% (active)
[11]; at 50.0 µM
  growth inhibition: 83.4% (active)
[11]; at 100.0 µM
  growth inhibition: 84% (active)
[12]; at 1.2 µM
  growth inhibition: 20%
[12]; at 3.7 µM
  growth inhibition: 20%
[12]; at 11.0 µM
  growth inhibition: 16%
[12]; at 33.0 µM
  growth inhibition: 10%
[12]; at 100.0 µM
  growth inhibition: 88% (active)
[13]; at 1.2 µM
  growth inhibition: 14%
[13]; at 3.7 µM
  growth inhibition: 9%
[13]; at 11.0 µM
  growth inhibition: 11%
[13]; at 33.0 µM
  growth inhibition: 18%
[13]; at 100.0 µM
  growth inhibition: 89% (active)
[14]; [16]
  growth inhibition: 13%
[14]; [17]
  growth inhibition: 63%
[14]; at 50.0 µM
  growth inhibition: 85% (active)
[15]; at 1.2 µM
  growth inhibition: 6%
[15]; at 3.7 µM
  growth inhibition: 12%
[15]; at 11.0 µM
  growth inhibition: 5%
[15]; at 33.0 µM
  growth inhibition: 30%
[15]; at 100.0 µM
  growth inhibition: 88% (active)
